The campaign covered roughly 5,500 compounds. About 2,000 (36%) were called active. Another 18% or so got no clear call; they are omitted. Cut-off read from the data, not from the text of the source: active = normalized growth mostly below about 0.91 (no sharp cut-off); inconclusive = no clear call, values can overlap the other calls; inactive = mostly above about 0.92. The list shows a part of the results.
Test: chemical genetic growth profiling, strain panel (AID 1159580);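 note: tested at 20 µM; growth read once vehicle control cultures reached saturation at 30 °C; 1 = growth at the plate median or of vehicle wells; lower values mean less growth of the strain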
Conditions: S. cerevisiae deletion strains, growth OD
[1] = locus YDL101C, strain DUN1, hits give low values
[2] = locus YHR030C, strain SLT2, hits give low values
[3] = locus YAR019C, strain CDC15, hits give low values
[4] = locus YBL105C, strain PKC1, hits give low values
[5] = locus YBR135W, strain CKS1, hits give low values
[6] = locus YBR136W, strain MEC1, hits give low values
[7] = locus YBR160W, strain CDC28, hits give low values
[8] = locus YDL017W, strain CDC7, hits give low values
[9] = locus YDL028C, strain MPS1, hits give low values
[10] = locus YDL108W, strain KIN28, hits give low values
[11] = locus YDL132W, strain cdc53, hits give low values
[12] = locus YDL214C, strain PRR2, hits give low values
[13] = locus YDR052C, strain DBF4, hits give low values
[14] = locus YDR054C, strain cdc34, hits give low values
[15] = locus YDR226W, strain ADK1, hits give low values
[16] = locus YDR477W, strain SNF1, hits give low values
[17] = locus YER123W, strain YCK3, hits give low values
[18] = locus YER133W, strain GLC7, hits give low values
[19] = locus YFL009W, strain cdc4, hits give low values
[20] = locus YFL029C, strain CAK1, hits give low values
[21] = locus YFR003C, strain YPI1, hits give low values
[22] = locus YFR019W, strain FAB1, hits give low values
[23] = locus YFR028C, strain CDC14, hits give low values
[24] = locus YGR040W, strain KSS1, hits give low values
[25] = locus YGR052W, strain FMP48, hits give low values
[26] = locus YGR092W, strain DBF2, hits give low values
[27] = locus YHR079C, strain IRE1, hits give low values
[28] = locus YHR082C, strain KSP1, hits give low values
[29] = locus YHR205W, strain SCH9, hits give low values
[30] = locus YIL147C, strain SLN1, hits give low values
[31] = locus YJL095W, strain BCK1, hits give low values
[32] = locus YJL128C, strain PBS2, hits give low values
[33] = locus YJL157C, strain FAR1, hits give low values
[34] = locus YJR016C, strain ILV3, hits give low values
[35] = locus YJR066W, strain TOR1 (second series), hits give low values
[36] = locus YJR066W, strain TOR1, hits give low values
[37] = locus YKL048C, strain ELM1, hits give low values
[38] = locus YKL067W, strain YNK1, hits give low values
[39] = locus YKL101W, strain HSL1, hits give low values
[40] = locus YKL193C, strain SDS22, hits give low values
[41] = locus YKL203C, strain TOR2, hits give low values
[42] = locus YLR113W, strain HOG1, hits give low values
[43] = locus YLR133W, strain CKI1, hits give low values
[44] = locus YLR403W, strain SFP1, hits give low values
[45] = locus YML070W, strain DAK1, hits give low values
[46] = locus YMR001C, strain CDC5, hits give low values
[47] = locus YMR205C, strain PFK2 (second series), hits give low values
[48] = locus YMR277W, strain FCP1, hits give low values
[49] = locus YNL006W, strain LST8, hits give low values
[50] = locus YNL020C, strain ARK1, hits give low values
[51] = locus YNL161W, strain CBK1, hits give low values
[52] = locus YNL183C, strain NPR1, hits give low values
[53] = locus YNL207W, strain RIO2, hits give low values
[54] = locus YNL222W, strain SSU72, hits give low values
[55] = locus YNL307C, strain MCK1 (second series), hits give low values
[56] = locus YOL078W, strain AVO1, hits give low values
[57] = locus YOL136C, strain PFK27, hits give low values
[58] = locus YOR061W, strain CKA2, hits give low values
[59] = locus YOR119C, strain RIO1, hits give low values
[60] = locus YOR231W, strain MKK1, hits give low values
[61] = locus YOR329C, strain SCD5, hits give low values
[62] = locus YPL031C, strain PHO85, hits give low values
[63] = locus YPL153C, strain RAD53, hits give low values
[64] = locus YPL204W, strain HRR25, hits give low values
[65] = locus YPL209C, strain IPL1, hits give low values
[66] = locus YPL256C, strain CLN2, hits give low values
[67] = locus YPR025C, strain CCL1, hits give low values
[68] = locus YPR106W, strain ISR1, hits give low values
[69] = locus YPR111W, strain DBF20, hits give low values
[70] = strain NNK1, hits give low values
[71] = strain TSCII, hits give low values

Measured: normalized growth

N/C(=N\OC(=O)c1ccno1)c1ccc(C(F)(F)F)cc1
inactive: locus YAL013W, strain DEP1, hits give low values 0.951 | locus YBR229C, strain ROT2, hits give low values 0.992 | locus YCL061C, strain MRC1, hits give low values 0.974 | [1] 1.02 | locus YDR150W, strain NUM1, hits give low values 0.978 | locus YEL061C, strain CIN8, hits give low values 1 | locus YGR078C, strain PAC10, hits give low values 0.971 | locus YGR229C, strain SMI1, hits give low values 1.02 | [2] 0.888 | locus YHR087W, strain rtc3, hits give low values 0.966 | locus YJL187C, strain SWE1, hits give low values 0.993 | locus YJR043C, strain POL32, hits give low values 0.988 | locus YJR075W, strain HOC1, hits give low values 1.01 | locus YKL190W, strain CNB1, hits give low values 1.01 | locus YLR039C, strain RIC1, hits give low values 0.91 | locus YLR058C, strain SHM2 (second series), hits give low values 0.988 | locus YLR085C, strain ARP6, hits give low values 1.06 | locus YLR262C, strain YPT6, hits give low values 0.944 | locus YML094W, strain GIM5, hits give low values 0.95 | locus YMR219W, strain ESC1, hits give low values 0.996 | locus YMR263W, strain SAP30, hits give low values 0.98 | locus YMR307W, strain GAS1, hits give low values 1.17 | locus YNL153C, strain GIM3, hits give low values 0.973 | locus YNL298W, strain CLA4 (second series), hits give low values 0.949 | locus YNL322C, strain KRE1, hits give low values 0.987 | locus YNR030W, strain Alg12, hits give low values 0.939 | locus YOL006C, strain TOP1, hits give low values 0.939 | locus YPL055C, strain LGE1, hits give low values 0.839 | locus YPL241C, strain CIN2, hits give low values 1.03 | locus YPR135W, strain CTF4, hits give low values 0.82

Cc1cc(C(=O)O/N=C(/N)c2ccc([N+](=O)[O-])o2)no1
active: [26] 0.178 | [2] 0.218 | [42] 0.757 | [60] 0.567 | [66] 0.741
inactive: [3] 0.961 | [4] 0.968 | [5] 0.963 | [6] 0.962 | [7] 0.951 | [8] 0.963 | [9] 0.931 | [1] 0.964 | [10] 0.949 | [11] 0.968 | [12] 0.887 | [13] 0.919 | [14] 0.991 | [15] 0.927 | [16] 0.918 | [17] 0.87 | [18] 0.963 | [19] 0.97 | [20] 0.965 | [21] 0.955 | [22] 0.877 | [23] 0.938 | [24] 0.848 | [25] 0.869 | [27] 0.832 | [28] 0.892 | [29] 0.745 | [30] 0.946 | [31] 0.796 | [32] 0.895 | [33] 0.914 | [34] 0.953 | [35] 0.822 | [36] 0.809 | [37] 0.831 | [38] 0.868 | [39] 0.83 | [40] 0.962 | [41] 0.99 | [43] 0.894 | [44] 0.927 | [45] 0.846 | [46] 0.963 | [47] 0.938 | [48] 0.941 | [49] 0.979 | [50] 0.885 | [51] 0.967 | [52] 0.898 | [53] 0.948 | [54] 0.957 | [55] 0.825 | [56] 0.952 | [57] 0.873 | [58] 0.866 | [59] 0.888 | [61] 0.965 | [62] 0.92 | [63] 0.949 | [64] 0.946 | [65] 0.964 | [67] 0.97 | [68] 0.936 | [69] 0.896 | [70] 0.94 | [71] 0.965

Cc1cc(C(=O)O/N=C(/N)c2ccc(C(C)(C)C)cc2)no1
active: [2] 0.77 | [42] 0.789
inactive: [3] 0.972 | [4] 0.979 | [5] 0.975 | [6] 0.985 | [7] 0.979 | [8] 0.993 | [9] 0.971 | [1] 0.993 | [10] 0.976 | [11] 0.975 | [12] 0.909 | [13] 0.986 | [14] 0.963 | [15] 0.983 | [16] 0.911 | [17] 0.901 | [18] 0.882 | [19] 0.952 | [20] 0.969 | [21] 0.986 | [22] 0.922 | [23] 0.98 | [24] 0.956 | [25] 0.958 | [26] 0.906 | [27] 0.789 | [28] 0.939 | [29] 0.822 | [30] 0.982 | [31] 0.772 | [32] 0.938 | [33] 0.923 | [34] 0.98 | [35] 0.738 | [36] 0.722 | [37] 1.05 | [38] 0.921 | [39] 1.01 | [40] 0.978 | [41] 0.88 | [43] 0.943 | [44] 0.852 | [45] 0.915 | [46] 0.974 | [47] 0.916 | [48] 0.961 | [49] 0.972 | [50] 0.942 | [51] 0.983 | [52] 0.782 | [53] 0.979 | [54] 0.969 | [55] 0.939 | [56] 0.979 | [57] 0.959 | [58] 0.93 | [59] 0.911 | [60] 0.803 | [61] 0.987 | [62] 0.901 | [63] 0.893 | [64] 0.914 | [65] 0.974 | [66] 0.884 | [67] 0.973 | [68] 0.98 | [69] 0.964 | [70] 0.999 | [71] 0.966

From PubChem BioAssay AID1159580 (chemical genetic matrix, 2015)
